Source: PubChem BioAssay
Sampled rows, rich in hits. Any-hit rate of the full collection: about 2.4%.
POLB inh: blocks human DNA polymerase beta activity; AID 485314; P06746; Potency, µM (doses to about 114 µM), for inactives: at the top dose activity change, negative = inhibition, hits mostly inhibitors; Pol beta primer extension/strand displacement, fluorescence kinetic; actives 1.3% (n = 340,000); note: % is set by controls: 0 for no effect and ±100 for the full control effect
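Curves were derived by four-parameter Hill fits of normalized qHTS data. The kinetic fluorescent primer-extension read was taken at 0 and 10 min after 50 nM substrate, following a 15 min room-temperature preincubation of 10 nM enzyme with compounds.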
Pol eta inh-1: inhibitors of human DNA polymerase eta; recombinant Pol eta, fluorescent DNA replication assay; Potency, µM (top dose mostly 114 µM), for the others: top-dose activity change, negative = inhibition, usual class: inhibitors; actives 1.2% (n = 390,000); note: % is set by controls: 0 for no effect and ±100 for the full control effect
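Pol eta at 10 nM preincubated with compounds 15 min at room temperature; reaction started with fluorescent substrate (50 nM final) and read kinetically at 0 and 10 min.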
Tb PGK inh: T. brucei PGK inhibition; AID 602233; Potency, µM (titrated, usually from 57.5 µM), for inactives: top-dose activity change, negative = inhibition, hits mostly inhibitors; PGK/GAPDH coupled, Kinase-Glo luminescence, 60 min; P07378; actives 0.043% (n = 380,000); note: % is set by controls: 0 for no effect and ±100 for the full control effect; nearly all actives have a fitted effect of over 60% in size
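Luminescent ATP detection (Kinase-Glo Plus) follows a 60-minute room-temperature incubation, with wells lacking PGK as controls. Buffer: 100 mM TEA (pH 7.6), 5 mM MgCl2, 0.01% Tween-20. Coupling enzyme GAPDH (100 nM final) supplies unstable 1,3-BPG in-well.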
FEN1 inh-1: inhibitors of human flap endonuclease 1; Potency, µM (top dose mostly 114 µM), for inactives: top-dose activity change, negative = inhibition, most hits filed as inhibitors; actives 0.35% (n = 390,000); Recombinant FEN1 flap cleavage, fluorescence, 15 min; AID 588795; P39748; note: % is set by controls: 0 for no effect and ±100 for the full control effect; nearly all actives have a fitted effect of over 65% in size
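Nuclease activity of 10 nM FEN1 was measured after 15 min of room-temperature exposure to titrated compounds, by adding 50 nM flap substrate and reading plates at 0 and 15 min.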
Pol kappa inh-1: DNA polymerase kappa (human) inhibition; purified Pol kappa, fluorescent DNA synthesis assay, 10 min; Q9UBT6; AID 588579; Potency, µM (series often up to 107 µM), for inactives: at the highest dose activity, negative = inhibition, most hits filed as inhibitors; actives 0.53% (n = 400,000); note: % is set by controls: 0 for no effect and ±100 for the full control effect
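Kinetic fluorescence screen: compound preincubated 15 min RT with 10 nM enzyme; 50 nM substrate (final) initiates; reads at 0/10 min.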
Pol iota inh: blocks human DNA polymerase iota activity; Potency, µM (top dose mostly 115 µM), without a hit: top-dose activity, negative = inhibition, usual class: inhibitors; Q9UNA4; Pol iota fluorescent replication assay, 10 min; actives 1% (n = 390,000)
Target sequence (Q9UNA4 whole entry, looked up): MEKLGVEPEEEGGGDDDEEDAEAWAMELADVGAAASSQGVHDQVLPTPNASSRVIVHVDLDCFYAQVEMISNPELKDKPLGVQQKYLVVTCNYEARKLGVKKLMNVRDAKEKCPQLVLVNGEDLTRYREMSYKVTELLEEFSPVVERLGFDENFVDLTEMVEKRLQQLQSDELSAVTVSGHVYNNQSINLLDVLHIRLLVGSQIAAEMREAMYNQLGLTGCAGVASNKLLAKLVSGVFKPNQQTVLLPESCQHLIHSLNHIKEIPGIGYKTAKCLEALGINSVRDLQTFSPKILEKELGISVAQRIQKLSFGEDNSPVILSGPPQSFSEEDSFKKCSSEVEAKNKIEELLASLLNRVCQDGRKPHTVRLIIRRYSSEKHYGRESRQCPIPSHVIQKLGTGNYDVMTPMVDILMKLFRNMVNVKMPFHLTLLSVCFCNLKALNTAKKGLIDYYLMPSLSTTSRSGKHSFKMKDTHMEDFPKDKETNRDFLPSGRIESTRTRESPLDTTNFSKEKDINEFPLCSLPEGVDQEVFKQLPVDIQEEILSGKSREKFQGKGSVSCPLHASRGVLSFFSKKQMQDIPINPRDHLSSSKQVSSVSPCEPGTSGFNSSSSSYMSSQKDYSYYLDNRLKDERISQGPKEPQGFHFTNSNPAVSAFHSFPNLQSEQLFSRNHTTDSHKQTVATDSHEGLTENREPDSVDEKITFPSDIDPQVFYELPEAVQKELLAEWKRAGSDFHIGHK
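Fluorescent replication assay read twice, at 0 min and 10 min after adding 50 nM (final) substrate. Enzyme (10 nM) and compounds were first incubated 15 min at room temperature; enzyme-free buffer wells were negative controls.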
TbPGK inh: validation of Trypanosoma brucei phosphoglycerate kinase inhibitors; shares compounds with Pol kappa inh-1; TbPGK coupled GAPDH assay, Kinase-Glo luminescence; Potency, µM (series often up to 57.5 µM), without a hit: top-dose activity change, negative = inhibition, actives largely listed as inhibitors; actives 79% (n = 500); AID 686980; note: % is set by controls: 0 for no effect and ±100 for the full control effect; nearly all actives have a fitted effect of over 65% in size
POLI cherry-pick: Confirm cherry-picked inhibitors of human polymerase iota; Potency, µM, actives largely listed as inhibitors; Pol iota primer extension, TAMRA/BHQ fluorescence; shares compounds with Pol kappa inh-1; actives 77% (n = 1,500)
Pol kappa inh-2: confirmation of human DNA polymerase kappa inhibitors; shares compounds with Pol eta inh-1; purified Pol-kappa, fluorescent strand-displacement substrate; Potency, µM, most hits filed as inhibitors; actives 76% (n = 920)
Pol eta inh-2: Pol eta (human) inhibition, cherry-pick confirmation; Potency, µM, usual class: inhibitors; actives 64% (n = 2,600); Pol eta primer extension, TAMRA/BHQ fluorescence, 10 min; shares compounds with Pol eta inh-1
FEN1 inh-2: confirmation of human FEN1 inhibitors; Potency, µM, usual class: inhibitors; actives 79% (n = 880); FEN1 flap cleavage, TAMRA/BHQ2 fluorogenic DNA substrate; shares compounds with FEN1 inh-1; note: nearly all actives have a fitted effect of over 60% in size
An asterisk follows results filed as active; i = inactive; ? = inconclusive; · = not tested or not shown; [ ] = remark or other dose. Calls come from the whole dose curve; as a rule, active = well fitted curve in the direction sought with a large enough effect; inconclusive = small, poorly fitted or top-dose-only effect, or another doubt; inactive = no such curve, though single readings can be large; an effect the other way counts as inactive or inconclusive. Potency is the fitted concentration of half-maximal effect.

SMILES | POLB inh | Pol eta inh-1 | Tb PGK inh | FEN1 inh-1 | Pol kappa inh-1 | Pol iota inh | POLI cherry-pick | Pol eta inh-2 | FEN1 inh-2 | others
O=C(O)Cc1c[nH]c2cccc(O)c12 | 18µM* | 8.9µM* | ? | 50µM* | 22µM* | ? | 19* | 7.6* | 48*
O=C(Cc1ccc(OCCc2ccccc2)cc1)NO | · | · | · | 4% | -3% | 28% | · | · | ·
CCOc1ccc(Cn2c(CNS(=O)(=O)c3ccc(C(C)(C)C)cc3)nc3cccnc32)cc1 | -6% | -16% | 0% | -26% | -10%[60.1 µM] | 21% | · | · | ·
Cn1cncc1CNc1ncnc2ccc(-c3ccc4c(c3)OCO4)cc12 | · | · | · | · | · | · | · | · | ?
COc1ccccc1NC(=O)Nc1ccc(Cl)c(S(=O)(=O)Nc2ccccc2OC)c1 | 2% | -9% | 5% | -11% | -13% | 145% | · | · | ·
COc1cc(/C=C/c2nc3ccccc3c(=O)[nH]2)cc(Cl)c1O | ? | ? | -10% | ? | -1% | 33% | ? | · | ?
CCOC(=O)C1=C(C)N=c2s/c(=C/c3ccc(OCC(=O)O)cc3)c(=O)n2C1c1ccc(F)cc1 (stereo unspecified) | 56µM* | ? | -25% | ? | -17% | 18µM* | 75* | · | 85* | Pol kappa inh-2=?
CC1=C(C#N)c2nc(N)c(C#N)c(C)c2/C1=C\c1ccc(OCC(=O)O)c(Cl)c1 | -17% | 7.9µM* | -13% | ? | 79µM* | ? | 47* | 19* | · | Pol kappa inh-2=19*
O=C(CNC(=O)c1ccccc1)OCC(=O)c1ccc2ccccc2c1 | · | · | · | 5% | -1% | 6% | · | · | ·
NS(=O)(=O)c1ccc(CCNC(=O)COC(=O)c2ccc([N+](=O)[O-])o2)cc1 | · | ? | -5% | ? | -36% | 35µM* | 84* | ? | 11*
O=[N+]([O-])c1cc(Cl)cc(/C=N/NC(=S)Nc2ccc(S(=O)(=O)N3CCOCC3)cc2)c1O | ? | 79µM* | -6% | ? | ? | ? | ? | ? | ·
O/N=C1\CCC\C1=C/c1ccco1 | -17% | -32% | 11% | 0% | ? | ? | · | · | ·
COC(=O)/C=C1\SC(=NC(=O)c2ccc(OC)cc2)NC1=O | 12% | -16% | 9% | 15% | -2% | 1% | · | · | ·
Cc1ccc(C)n1-c1cccc(C(=O)O)c1 | 1µM* | · | · | · | · | · | 8.4* | 0.17* | 21* | Pol kappa inh-2=?
O=[N+]([O-])c1ccc(/C=N/Nc2nc(N3CCCCC3)nc(N3CCCCC3)n2)cc1 | 4% | -2% | -2% | 16% | -2% | 6% | · | · | ·
COCCN(C(=O)COC(=O)c1cc2c(s1)CCC2)c1c(N)n(Cc2ccccc2)c(=O)[nH]c1=O | · | 0.71µM* | ? | 40µM* | 4.5µM* | 3.2µM* | 1.9* | 2.1* | 76* | TbPGK inh=0.82µM*
Nc1ccc(O)c2c1C(=O)c1ccccc1C2=O | 2.8µM* | 8.9µM* | ? | 35µM* | 28µM* | 40µM* | 19* | 21* | 43* | TbPGK inh=12µM*;Pol kappa inh-2=3.4*
c1ccn2cc(-c3ccc4c(c3)OCCO4)nc2c1 | 5% | -8% | ? | -15% | -5% | ? | · | · | · | TbPGK inh=?
COc1ccc(C)cc1S(=O)(=O)NCC(c1cccs1)S(=O)(=O)c1ccc(C)cc1 (stereo unspecified) | 0% | -4% | 0% | 11% | -5%[60.1 µM] | -1% | · | · | ·
COc1cc2nc(N3CCN(C)CC3)nc(NC3CCN(Cc4ccccc4)CC3)c2cc1OC | · | · | · | ? | -17% | -12% | · | · | ·
O=C(CN1CCCCC1)Nc1nnc(-c2ccccc2)s1 | -9% | -9% | -5% | 1% | -4% | 5% | · | · | ·
CCOc1cc(/C=N/NC(=O)c2ccc(-c3csc(Nc4ccc(C)cc4)n3)cc2)ccc1OCC(=O)O | 5µM* | 18µM* | 13µM* | 50µM* | 32µM* | 8.9µM* | 30* | 76* | 54* | TbPGK inh=12µM*;Pol kappa inh-2=19*
CCc1ccc(Nc2ccc3nonc3c2[N+](=O)[O-])cc1 | · | -11% | -6% | 12% | 4% | -24% | · | · | ·
CCc1ccc(OCC(=O)c2c(O)c3ccccc3oc2=O)cc1 | -4% | -2% | -1% | 13% | -15% | ? | · | · | ·
Cc1cccc(N2CCN(S(=O)(=O)c3ccc4c(c3)C(C(C)C)C(=O)N4)CC2)c1C (stereo unspecified) | -7% | -6% | -8% | 0% | -8% | ? | · | · | ·
N=C1C(c2nc3ccccc3[nH]2)=C(O)CN1c1ccccc1 | 13% | -16% | -6% | 1% | -1% | 3% | · | · | ·
O=C(O)c1cccc(-n2cccc2/C=C2/NC(=O)N(c3ccc(Cl)cc3)C2=O)c1 | 0.35µM* | 0.71µM* | 3.2µM* | 20µM* | 1.6µM* | ? | 0.75* | 1.3* | 21* | TbPGK inh=0.26µM*
O=C1NC(=S)S/C1=C/c1ccc(N2CCOCC2)o1 | 14µM* | ? | -22% | 45µM* | ? | 79µM* | 38* | 76* | 38* | Pol kappa inh-2=84*
O=C(O)C1Nc2c(O)cc(Cl)c([N+](=O)[O-])c2C2C=CCC12 (stereo unspecified) | 0.25µM* | 1.3µM* | 4.5µM* | ? | 1.8µM* | ? | 15* | 4.8* | 24* | TbPGK inh=1.5µM*
O=C(O)COc1ccc(/C=N/NC(=O)c2ccc(-c3csc(Nc4ccc(Cl)cc4)n3)cc2)cc1 | ? | 2.5µM* | ? | ? | 7.9µM* | 2.8µM* | 3* | 11* | 30*
